Data as given in ChEMBL document CHEMBL4513146, “CO-ADD screening of Karazin Kharkiv National University (Ukraine) compounds”.
Results with a measured potency or affinity are listed apart.

Experiments:
[1] = tested on: Klebsiella pneumoniae; conditions: Concentration 32 ug.mL-1;; ASSAY_TEST Inhibition of Bacterial Growth; detection method Absorption (OD600); MEDIA CAMHB; plate type 384well; NBS; CORNING #3640; time 18 hr
[2] = tested on: Candida albicans; conditions: Concentration 32 ug.mL-1; ASSAY_TEST Inhibition of Fungal Growth; detection method Absorption (OD530)
[3] = tested on: Cryptococcus neoformans; conditions: Concentration 32 ug.mL-1; ASSAY_TEST Inhibition of Fungal Growth; detection method Resazurin; Absorption (OD600-OD570); plate type 384well; NBS; CORNING #3640

| SMILES | Inhibition [1] [%] | Inhibition [2] [%] | Inhibition [3] [%] |
| --- | --- | --- | --- |
| CC(C)Sc1ccc2nn(CC(=O)Nc3ccccc3F)c(=O)n2n1 | 9.69 | 2.46 | -3.85 |
| CCc1ccc(N(Cc2ccccc2)S(=O)(=O)c2cccn3c(C)nnc23)cc1 | 5.96 | -1.36 | -9.98 |
| O=C(CSc1nnc2c(=O)n(-c3ccc(Br)cc3)ccn12)Nc1cc(F)ccc1F | 10.57 | 7.34 | -16.33 |
| COc1cccc(CN(c2cccc(F)c2)S(=O)(=O)c2ccc3nnc(C)n3c2)c1 | 3.28 | 3.11 | -1.07 |
| O=C(Cn1nc2ccc(Sc3cccc(F)c3)nn2c1=O)NCc1ccc(C(F)(F)F)cc1 | 8.35 | 1.44 | -8.13 |
| Cc1c(Cl)cccc1-n1ccn2c(=O)n(Cc3ccc(Cl)cc3)nc2c1=O | 2.87 | 1.02 | -15.09 |
| CCc1ccccc1Sc1nccn2c(=O)n(CC(=O)Nc3ccc(C)cc3)nc12 | -4.69 | 39.33 | -9.26 |
| Cc1ccc(CNC(=O)CSc2nnc3c(=O)n(-c4ccccc4)ccn23)cc1 | 13.24 | 3.44 | -18.23 |
| O=C(Cn1nc2c3sccc3ncn2c1=O)Nc1ccc2c(c1)OCO2 | -3.23 | 1.42 | -18.53 |
| COc1ccccc1-n1ccn2c(SCC(=O)Nc3ccc(C)cc3C)nnc2c1=O | 11.64 | 2.45 | -10.8 |
| COc1ccc(-c2cc3c4nn(CC(=O)Nc5cc(C)ccc5C)c(=O)n4ccn3n2)cc1 | 11.61 | 0.97 | -22.77 |
| CCOc1ccc(-c2nc(CSc3nc4ccccc4n4c(C(C)C)nnc34)c(C)o2)cc1 | 2.25 | -0.51 | -14.56 |
| CCc1ccc(NC(=O)Cn2nc3c4cc(-c5ccc(C)c(C)c5)nn4ccn3c2=O)cc1 | 5.45 | 21.77 | -12.06 |
| Cc1ccccc1Oc1nccn2c(=O)n(CC(=O)Nc3cc(Cl)ccc3Cl)nc12 | 4.89 | 2.23 | -9.52 |
| Cc1cccc(N(C)C(=O)Cn2nc3cc(C)nc(Nc4ccc(C)c(F)c4)n3c2=O)c1 | 20.18 | 4.24 | -1.47 |
| CCC(C)NC(=O)c1ccc2c(=O)n(C3CC3)c3nn(CC(=O)NC(C)C)c(=O)n3c2c1 (stereo not given) | 17.09 | -1.34 | -38.88 |
| Cc1ccc(Oc2nccn3c(=O)n(CC(=O)N4CCN(c5ccc(F)cc5)CC4)nc23)cc1 | 19.83 | 0.18 | -7.7 |
| Cc1ccc(NC(=O)CSc2nc3ccccc3n3cnnc23)c(Br)c1 | 0.14 | 3.27 | -26.85 |
| COc1ccc(-c2cc3c4nn(CC(=O)Nc5c(C)cccc5C)c(=O)n4ccn3n2)cc1 | 9.85 | 7.22 | -19.98 |
| O=C(CSc1nnc2c(=O)n(-c3ccc(F)cc3)ccn12)N1CCN(c2ccc(F)cc2)CC1 | -5.39 | -0.55 | -6.2 |

| SMILES | Inhibition [1] [%] | Inhibition [2] [%] | Inhibition [3] [%] |
| --- | --- | --- | --- |
| Cc1nnc2ccc(S(=O)(=O)N(Cc3cccc(Cl)c3)c3ccc(F)cc3)cn12 | 8 | 2.21 | -6.34 |
| COc1ccccc1Cn1c(=O)c2sccc2n2c(=O)n(Cc3ccc(Br)cc3)nc12 | 3.07 | -0.38 | -8.06 |
| CC(C)c1nnc2c(=O)n(CC(=O)Nc3cccc(F)c3)c3ccccc3n12 | 24.07 | 3.13 | -19.58 |
| O=C(Cn1nc2c3cc(-c4ccccc4)nn3ccn2c1=O)N1CCN(c2ccccc2F)CC1 | 9.85 | 1.75 | -28.45 |
| Cc1ccc(CNC(=O)Cn2nc3ccc(SCc4ccc(Cl)cc4)nn3c2=O)cc1 | 9.12 | 20.24 | -27.26 |
| CC(C)c1nnc2c(SCC(=O)Nc3ccc(Cl)cc3C(F)(F)F)nc3ccccc3n12 | 1.04 | 3.28 | -8.02 |
| CCOc1ccc(-n2ccn3c(SCc4cccc(C(F)(F)F)c4)nnc3c2=O)cc1 | 0.24 | 0.48 | -7.62 |
| Cc1ccc(Cn2c(=O)c3ccccc3n3c(=O)n(CC(=O)Nc4ccc5c(c4)OCCO5)nc23)cc1 | 10.7 | 0.1 | -21.97 |
| COc1ccc(CCn2c(=O)c3sccc3n3c(=O)n(Cc4c(F)cccc4Cl)nc23)cc1OC | 4.92 | -1.61 | -23.43 |
| Cc1cc(NC(=O)Cn2c(=O)c3nnc(C(C)C)n3c3ccccc32)ccc1Br | 7.01 | 3.1 | -11.52 |
| COc1ccc(-n2ccn3c(-c4cccc([N+](=O)[O-])c4)nnc3c2=O)cc1 | 3.7 | 0.19 | -14.9 |
| N#Cc1cccc(NC(=O)Cn2nc3c4cc(-c5ccc(Cl)cc5)nn4ccn3c2=O)c1 | 3.5 | 20.48 | -13.1 |
| CCCCc1ccc(NC(=O)CSc2nnc3c4cc(-c5ccc(C)cc5)nn4ccn23)cc1 | 4.94 | 0.26 | -7.77 |
| COc1cccc(CN(c2ccc(C(C)C)cc2)S(=O)(=O)c2cccn3cnnc23)c1 | 13.52 | 10.84 | -11.09 |
| COc1ccc(NC(=O)Cn2nc3ccc(SC(C)(C)C)nn3c2=O)cc1Cl | 12.99 | 3.69 | -9.98 |
| Cc1ccc(N(Cc2cccc(C)c2)S(=O)(=O)c2cccn3c(C)nnc23)cc1 | 5.17 | 4.46 | -6.62 |
| CC(=O)c1ccc(NC(=O)Cn2nc3c(Sc4ccc(C)cc4C)nccn3c2=O)cc1 | -3.02 | 1.94 | -20.51 |
| CC1CCN(C(=O)Cn2nc3n(Cc4cccs4)c(=O)c4sccc4n3c2=O)CC1 | 0.67 | 6.15 | -10.95 |
| CC(C)Cn1c(=O)c2sccc2n2c(=O)n(CC(=O)NC(C)C)nc12 | 6.06 | 1.49 | -7.6 |
| O=c1c2nnc(SCc3cccc(C(F)(F)F)c3)n2ccn1-c1ccc(Br)cc1 | 4 | 27.57 | -8.16 |

| SMILES | Inhibition [1] [%] | Inhibition [2] [%] | Inhibition [3] [%] |
| --- | --- | --- | --- |
| CCOC(=O)c1ccccc1NC(=O)Cn1nc2c3cc(-c4ccc(Cl)cc4)nn3ccn2c1=O | 14.78 | 2.98 | -20.88 |
| Cc1ccc(N(Cc2ccccc2F)S(=O)(=O)c2ccc3nncn3c2)cc1 | -0.06 | 0.13 | -11.13 |
| Cc1ccccc1Cn1nc2ccc(-c3ccccc3)nn2c1=O | 7.15 | 0.4 | -8.99 |
| O=C(CSc1nnc2c(=O)n(-c3ccc(Br)cc3)ccn12)c1ccc(F)cc1 | 7.31 | 5.26 | -8.48 |
| COc1ccc2[nH]cc(C(=O)CSc3nnc4c(=O)n(-c5ccc(C)c(C)c5)ccn34)c2c1 | 2.12 | 0.06 | -6.08 |
| CCOc1ccc(-n2ccn3c(SCC(=O)c4cccc(OC)c4)nnc3c2=O)cc1 | 9.6 | 2.55 | -9.06 |
| CCOc1ccc(C(=O)Cn2nc3n(CCC(C)C)c(=O)c4sccc4n3c2=O)cc1 | 4.69 | 2.69 | -12.75 |
| Cc1cccc(Oc2nc3ccccc3n3c(=O)n(CC(=O)Nc4ccc5c(c4)OCCO5)nc23)c1C | 14.16 | -0.7 | -31.77 |
| Cc1ccc(NC(=O)c2ccc3nnc(SCC(=O)Nc4ccc(Br)cc4)n3c2)cc1 | 8.72 | 1.55 | -17.05 |
| O=C(CSc1nnc2c(=O)n(-c3ccc(F)cc3)ccn12)N1CCN(c2ccccc2F)CC1 | -3.8 | 5.18 | -7.82 |
| O=C(CSc1nnc2c(=O)n(-c3ccccc3)ccn12)Nc1ccc(Cl)cc1 | 8.54 | 0.98 | -17.38 |
| Cc1ccc(Cn2nc3c(=O)n(-c4cccc(Cl)c4C)ccn3c2=O)cc1 | 10.23 | 6.45 | -17.53 |
| CC(C)c1ccc(NC(=O)CSc2nc3ccccc3n3cnnc23)cc1 | 3.82 | 7.46 | -15.4 |
| N#CCSc1nnc2c(=O)n(-c3ccc(Br)cc3)ccn12 | 12.03 | 1.63 | -7.07 |
| COc1cccc(-n2ccn3c(SCc4c(F)cccc4Cl)nnc3c2=O)c1 | 6.32 | 2.64 | -10.15 |
| CCCCOc1ccc(-c2cc3c4nnc(SCC(=O)Nc5cccc(C#N)c5)n4ccn3n2)cc1 | -0.44 | 7.68 | -23.71 |
| Cc1cc(Nc2ccc(F)cc2)nc2nn(Cc3cccc(C#N)c3)c(=O)n12 | 10.49 | 2.04 | -10.7 |
| CCN(CCCNC(=O)CCc1nnc2ccc(-c3ccc(C)c(C)c3)nn12)c1ccccc1 | 13.51 | 13.02 | -7.8 |
| Cc1ccc(NC(=O)Cn2nc3c(N4CCCC(C)C4)nccn3c2=O)cc1C (stereo not given) | -5.74 | 1.72 | -9.99 |
| CC(=O)c1cccc(NC(=O)CSc2nnc3ccc(C(=O)Nc4cccc(F)c4)cn23)c1 | 7.28 | 5.29 | -6.79 |
